Compounds with a hit are over-represented: about 4% of the library has one in this group of screens.
tim23-1 inh = growth inhibitors of tim23-1 mutant yeast, primary screen, luminescence, uHTS | S. cerevisiae tim23-1 growth, BacTiter-Glo luminescence, 24 h | inhibition, % at 20 µM | actives 1.3% (n = 330,000) | AID 463212, 2010;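 active = growth inhibition of the mutant yeast at or above 50%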;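 also: temperature-sensitive mutant grown at 25 °C; plate controls were DMSO-treated mutant yeast for no effect and medium wells lacking yeast for full effect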
tim10-1 inh = growth inhibitors of tim10-1 mutant yeast, primary screen, luminescence, uHTS; S. cerevisiae tim10-1 ts strain growth, BacTiter-Glo, 24 h; inhibition, % at 20 µM; actives 2.2% (n = 330,000); AID 463190, 2010;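 active = inhibition of at least 40%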;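 also: mutant grown at 25 °C; 0% = DMSO wells with yeast and 100% = wells holding no yeast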
NALP3 yeast inh = NALP3 inflammasome inhibitors in reconstituted yeast, primary screen, luminescence, uHTS | actives 0.39% (n = 330,000) | inhibition, % at 10 µM | Yeast reconstituted NLRP3/ASC/caspase-1, beta-gal luminescence, 24 h;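 active = inhibition of 50% or more; inactive = inhibition below 50%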;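 also: plate controls were induced DMSO wells for no effect and uninduced yeast grown without galactose for full effect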
NALP1 yeast inh = NALP1 inflammasome inhibitors in reconstituted yeast, colorimetric, S. cerevisiae, triplicate retest; S. cerevisiae NALP1/ASC/caspase-1 growth, X-gal OD620, 72 h; AID 2071, 2009; actives 0.61% (n = 280,000); inhibition, % at 10 µM; in the data active = inhibition mostly above about 24%, no sharp cut-off; inactive = mostly below about 32%
TIM10 inh = growth inhibitors of isogenic TIM10 control yeast, primary screen, counter-screen for tim10-1 yeast inhibitor project, luminescence, uHTS. actives 1.4% (n = 330,000). AID 463195, 2010. S. cerevisiae TIM10 strain growth, BacTiter-Glo luminescence, 24 h. inhibition, % at 10 µM;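 active = inhibition of 40% or more at the single tested concentration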;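 also: wild-type TIM10 isogenic control strain grown at permissive 25 °C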
TIM10 conf = growth inhibitors of wild-type TIM10 yeast, confirmation, counter-screen for tim10-1 synthetic lethality project, single concentration, luminescence, S. cerevisiae | shares compounds with TIM10 inh | S. cerevisiae tim10 strain growth, BacTiter-Glo luminescence, 24 h | inhibition, % at 10 µM | actives 63% (n = 4,600);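 active = inhibition of yeast growth at or above a set limit in either of two replicates at 10 µM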;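 also: this counterscreen used the strain with wild-type TIM10; 0% = yeast with DMSO and 100% = medium wells lacking yeast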
The depositor's hits bear a star; . = no result shown.

SMILES | tim23-1 inh | tim10-1 inh | NALP3 yeast inh | NALP1 yeast inh | TIM10 inh | TIM10 conf
COc1cc(NC(=S)Nc2cccc(C)n2)cc(OC)c1OC | 17 | 37 | 27 | -22 | 47* | 30*
Cc1cc(C)n2nc(SCCOc3ccccc3F)nc2n1 | -11 | 18 | 9 | 3 | 12 | .
COC(=O)/C=C/c1ccc2c(c1)S(=O)(=O)N(Cc1ccc(OC)cc1)[C@H]2CC(=O)OC | 11 | 12 | 29 | . | 14 | .
O=C(CCc1nnc(-c2ccc3c(c2)OCO3)o1)NC(c1cccnc1)C(F)(F)F (centres undefined) | -2 | 1 | 23 | 10 | 4 | .
CC(=O)NN1C(=O)c2ccccc2NC1c1ccc([N+](=O)[O-])o1 (centres undefined) | 13 | 2 | 23 | 4 | 9 | .
CCN(CC)c1nc(NN)nc(Nc2ccc(C)c(Cl)c2)n1 | 32 | 37 | 32 | . | 32 | .
c1coc(CNc2c3c(nc4ncnn24)CCCC3)c1 | 10 | 17 | 1 | -2 | 3 | .
CC(C)OC(=O)C(=O)NNc1ccccc1 | -69 | -8 | 14 | 37 | -26 | .
C#CCSc1nnnn1-c1cccc(Cl)c1 | 19 | 4 | 14 | -2 | 49* | -23
CC(C)/C=C(/C(=O)c1ccc(Cl)cc1Cl)n1cncn1 | 41 | 20 | 16 | 9 | 42* | 6
C=CCNC(=O)C12CCC(C)(C(=O)[C@H]1Br)C2(C)C (some centres undefined) | 12 | 12 | -2 | -12 | 42* | -20
CC(=O)Nc1ccc(-c2nnn(CC(=O)c3ccccc3)n2)cc1Cl | 20 | -3 | -3 | 1 | 47* | 36*
COc1ccccc1Nc1nc(Cl)nc(NC(C)(C)C)n1 | 18 | 33 | -29 | -5 | 42* | 23
O=C(/C=C/c1ccccc1Cl)NCCc1ccccc1 | 39 | 3 | 45 | 3 | 49* | 46*
CCC1SC(CC)C(=O)N(CC(=O)Nc2ccc3c(c2)OCO3)C1=O (centres undefined) | 8 | 14 | 11 | 28 | 19 | .
CCN(CC)Cc1ccc(NC(=O)c2sc3cc(Cl)ccc3c2Cl)cc1 | 19 | 18 | 28 | . | 44* | 40*
O=C(Nc1ccc2c(c1)nc1n2CCOC1)c1ccccc1 | 44 | 35 | 10 | -10 | 63* | 47*
CC(C)CCNC(=O)c1sc2ccc(S(=O)(=O)N3CCCCC3)cc2c1N | 38 | 29 | 12 | 9 | 41* | 38*
COc1ccc(OC)c(/C=C/C(=O)c2ccc(Cl)cc2)c1 | 40 | 36 | -9 | 20 | 45* | 32*
CSc1cc(-c2ccc(Cl)cc2)c(C(=O)NN)s1 | -17 | 25 | -7 | 2 | 44* | 27*
Cc1nc2ccc(NS(=O)(=O)c3ccc(F)cc3)cc2s1 | 9 | 3 | 14 | 6 | 60* | 0
COc1cccc(-c2cc(=O)c3cc(NC(=O)c4ccc(N(C)C)cc4)ccc3[nH]2)c1 | -3 | -11 | 13 | 9 | 67* | -10
CC(=O)Nc1cccc(NC(=O)CSc2nc(=O)n(Cc3ccccn3)c3c2CCC3)c1 | 8 | 8 | 12 | . | 97* | 4
CC(NC(=O)c1ccc(Cl)cc1)C1CC2CCC1C2 (centres undefined) | 12 | -4 | 32 | -1 | -24 | .
O=C(COc1cccc(NC(=O)c2cccc([N+](=O)[O-])c2)c1)c1ccc(Br)cc1 | 29 | 29 | 15 | 11 | 42* | 31*
SMILES | tim23-1 inh | tim10-1 inh | NALP3 yeast inh | NALP1 yeast inh | TIM10 inh | TIM10 conf
O=C(CCn1cnc2ccccc2c1=O)Nc1nc(-c2ccc(Br)cc2)cs1 | -9 | 7 | 16 | 22 | -17 | .
Cc1ccc(C(=O)/C=C/c2ccc3c(c2)OCCO3)c(O)c1 | 48 | 24 | 22 | -16 | 52* | 52*
O=C(CN(C(=O)CNC(=O)c1cccs1)c1ccccc1F)NC1CCCC1 | -15 | -5 | 15 | 8 | -3 | .
Nc1nc2ccccc2n1/N=C/c1ccc(Br)cc1 | 36 | 19 | 18 | -7 | 44* | 30
Cc1ccc(C(O)P(=O)(OC2CCCCC2)OC2CCCCC2)cc1 (centres undefined) | 35 | 38 | -20 | 3 | 40* | 39*
CC(C)[C@]1(c2ccccc2)ON(c2ccccc2C(F)(F)F)C1=O | 12 | -41 | 4 | . | -8 | .
Cc1cc(C)cc(OCC(=O)OCC(=O)Nc2cc(C)nn2-c2ccccc2)c1 | -6 | 4 | 12 | . | 83* | 4
Cn1c(N)c(C(=O)CSc2nnc3n2CCCCC3)c(=O)n(C)c1=O | 7 | 6 | 12 | . | 5 | .
Cc1ccc(NC(=O)COC(=O)Cc2cccs2)cc1S(=O)(=O)N1CCOCC1 | 9 | 1 | 11 | 18 | 97* | -6
COc1ccc2oc(C(=O)Nc3cccc(S(=O)(=O)N4CCOCC4)c3)c(C)c2c1 | -2 | -1 | 13 | . | 3 | .
O=C(NCc1nc(-c2ccc(Cl)cc2)no1)c1ccc2c(c1)OCO2 | 20 | -20 | 26 | 2 | 43* | 8
C=CCc1c(C)nc(-c2ccccc2)nc1Nc1ccc(O)cc1 | 50 | 33 | 13 | 31 | 40* | 31
CCCC(=O)Nc1cccc(-c2nc3ccccc3o2)c1 | -8 | 25 | 40 | 9 | 47* | 12
O=C(Nc1ccccc1Oc1cccnc1)C1CCCN(C/C=C/c2ccccc2)C1 (centres undefined) | 21 | 21 | -6 | 14 | 18 | .
O=[N+]([O-])c1cc(Cl)cc(/C=N\Nc2ccccn2)c1O | 44 | 16 | 28 | -8 | 41* | 28
Cc1ccc(S(=O)(=O)N2CCN(Cc3ccccc3C(F)(F)F)CC2)cc1 | 16 | 13 | 20 | 4 | -11 | .
CC(=O)N/N=C/c1ccccc1OCCOc1cccc(C)c1 | 49 | 10 | 17 | -5 | 47* | 34*
CCOC(=O)c1c(C)[nH]c2cc(Br)c(O)cc12 | 27 | 23 | -3 | 24 | 25 | .
O=C(Nc1nc2c(s1)CN(Cc1ccccc1)CC2)c1c(F)cccc1F | 13 | 13 | 3 | 10 | -10 | .
CCCOc1ccc(C2=NNC(c3cccs3)=Nc3ccc(OC)cc32)cc1 | 40 | 22 | 19 | 11 | 52* | 39*
COc1ccc(N2C(=O)CSC2c2ccc3c(c2)OCO3)c(OC)c1 (centres undefined) | 21 | 40 | -22 | 5 | 41* | 27
Clc1ccc(Cc2nc(-c3cccnc3)no2)cc1 | 21 | 21 | 19 | 17 | 0 | .
